High-throughput results (PubChem BioAssay)
Only some compounds are listed: those with a hit (about 3.8% of all), similar ones and a draw of the others.
HT1080NT lethal = kills 2HG-producing HT-1080-NT fibrosarcoma cells. HT-1080-NT fibrosarcoma viability, CellTiter-Glo ATP luminescence, 48 h. Potency, µM (series often up to 46.1 µM), actives largely listed as cytotoxic. hit rate 1.6% among 360,000;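 further: NT is the 2HG producing partner of a matched IDH1 knockdown line; nearly all actives have a fitted effect of over 55% in size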
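Viability of the 2HG-overproducing fibrosarcoma line after 48 hours of compound exposure at 37 degrees C was determined by luminescence with CellTiter-Glo, and concentration-effect curves were then fitted and categorized.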
ATXN viability = reduces viability in counter-screen for ATXN expression inhibitors. hit rate 0.49% among 400,000. S2 cells (HEK-293 line with an ATXN2-luciferase reporter) viability, CellTiter-Fluor protease fluorescence, 24 h. Potency, µM (top dose mostly 56.7 µM), usual class: cytotoxic; further: nearly all actives have a fitted effect of over 40% in size
HT1080 IDH1KD tx = HT-1080 IDH1 knockdown cell toxicity (counter line); HT-1080 IDH1 knockdown viability, ATP luminescence, 48 h; Potency, µM (doses to about 46.1 µM), most hits filed as cytotoxic; hit rate 2% among 360,000
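After a 2 h attachment period, IDH1KD HT-1080 cells took pin-transferred compound for 48 h at 37 °C; ATP-based luminescence after 10 min room-temperature reagent incubation reported viability.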
ATXN2 expr inh = inhibitors of ATXN2 expression. HEK-293 ATXN2-luciferase reporter, luminescence, 24 h. Potency, µM (top dose mostly 57 µM), most hits filed as inhibitors. hit rate 0.72% among 360,000; further: nearly all actives have a fitted effect of over 55% in size
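qHTS (up to 57 uM final) was run with 24 h compound exposure of reporter cells at 37 °C. Each well was multiplexed: SteadyGlo luminescence measured ATXN2-luciferase expression after a fluorogenic Gly-Phe-AFC viability readout (25 uM final).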
HepG2 viability = HepG2 cytotoxicity, counter-screen for TGF-b inhibitors; HepG2 CAGA-GFP viability, ATP luminescence, 18 h; Potency, µM (doses to about 46.1 µM), hits mostly cytotoxic; hit rate 0.76% among 410,000
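CellTiter-Glo luminescence gave cytotoxicity after 18 hours at 37 degrees C. The cells were HepG2 CAGA-GFP in 1% FBS DMEM, stimulated with 500 pg/mL TGF-beta after compound addition. %Activity was normalised to no-cell wells (complete cell-killing) and DMSO (no toxicity), and curves were fitted and classified.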
TGFb inhibitor = TGF-b pathway inhibition. Potency, µM (series often up to 46.1 µM), hits mostly inhibitors. HepG2 CAGA-GFP TGF-b/SMAD3 reporter, GFP fluorescence, 18 h; TGF-beta stimulated, 500 pg/mL final. hit rate 1.2% among 410,000; further: nearly all actives have a fitted effect of over 65% in size
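Cell-based qHTS in HEPG2 carrying a CAGA-GFP Smad reporter; compounds added before 500 pg/mL final TGF-beta, 18 h incubation at 37 degrees C, GFP fluorescence quantified per cell by imaging cytometry.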
Numbers stand for hits; - = inactive; ? = inconclusive; . = not tested or not shown; [ ] = dose if it differs, or a comment. The call rests on the fitted dose curve; in most records, active means well fitted curve in the direction sought with a large enough effect; inconclusive means small, poorly fitted or top-dose-only effect, or another doubt; inactive means no such curve, though single readings can be large; an effect the other way counts as inactive or inconclusive.

SMILES | HT1080NT lethal | ATXN viability | HT1080 IDH1KD tx | ATXN2 expr inh | HepG2 viability | TGFb inhibitor
CCOc1ccc(NC(=O)c2cc3c(C)nc4ccccc4c3o2)cc1 | ? | - | ? | - | - | -
Cc1ccc(C)c(NC2=NC3(CCCCC3)N=C(N)N2)c1 | - | - | - | - | - | -
CCC1(C2CCN(Cc3c(C)[nH]c4ccccc34)CC2)NC(=O)N(Cc2ccc3c(c2)OCO3)C1=O (stereo unspecified) | . | - | . | . | . | .
COc1ccc(-n2nc3c(N4CCCC(C(=O)NCc5ccccc5C)C4)nnc(C)c3c2C)cc1 (stereo unspecified) | . | . | . | . | - | 5.01µM
Cc1cccc(Cn2ncc(Cl)c(Cl)c2=O)c1 | 13µM | . | 7.1µM | ? | - | ?
CC(C)c1ccc(Nc2c(-c3ccccn3)nc3ccccn23)cc1 | . | ? | . | ? | 10µM | ?
CCc1cc(SC#N)cc(C)c1N | - | - | - | . | - | ?
Cc1ccc(CNc2ccc3c(c2)ncn3C)cc1 | - | - | - | - | - | -
Cc1ccc(-c2csc(C(C)(O)c3cccc(F)c3)n2)cc1C (stereo unspecified) | ? | - | ? | - | - | ?
O=C(c1ccco1)N1CCN(c2ncnc3scc(-c4cccs4)c23)CC1 | 11µM | - | 7.9µM | ? | - | -
Cc1ccccc1NC1=C(Cl)C(=O)OC1OC(=O)c1ccco1 (stereo unspecified) | ? | ? | 11µM | ? | - | -
O=S(=O)(Nc1ccc(F)c(C(F)(F)F)c1)c1ccc(N2CCCCS2(=O)=O)cc1 | . | - | . | - | - | 10µM
COc1ccc(CCNc2oc(/C=C/c3ccc(OC)c(OC)c3)nc2C#N)cc1 | . | . | . | . | - | -
Oc1ccc(NCc2ccccc2OCc2ccc(Cl)cc2)cc1 | . | . | . | . | 13µM | 5.6µM
COCc1c(C(=O)N2CCCC(C)C2)cnn1-c1nccc(-c2cc(C)sc2C)n1 (stereo unspecified) | . | - | . | . | . | .
COC(=O)[C@H](Cc1ccccc1)NC(=O)N1CCCCCC1 | - | - | - | - | - | -
C[C@@H]1C(c2cccc(Cl)c2)=NN(c2ccccc2)[C@H]1C(=O)N1CCOC1=O | - | . | - | - | - | 20µM
CC(C)C(C(=O)Nc1nccs1)c1ccc(Cl)cc1 (stereo unspecified) | ? | - | 10.3µM | - | - | ?
COc1cc2c(cc1OC)C1(Nc3c-2c(-c2ccccc2)nn3-c2ccccc2)C(=O)Nc2ccccc21 (stereo unspecified) | ? | - | - | - | - | 16µM
O=C(Nc1ccc2[nH]c(=O)[nH]c2c1)c1ccc([N+](=O)[O-])o1 | -[9.24 µM] | ? | ? | - | - | 11µM
C[C@@H]1C(c2ccccc2)=NN(c2ccccc2)[C@H]1C(=O)N1CCOC1=O | - | - | ? | - | - | -
COc1ccc(OCc2cc(/C=N\NC(=O)c3ccccc3)ccc2OC)cc1 | 6.51µM | - | 9.2µM | - | - | -
Brc1ccc2c(c1)C(C1=NCCN1)c1ccccc1CS2 (stereo unspecified) | 0.82µM | ? | 1µM | - | - | -
CCCN(C(=O)Cn1ncc2c1-c1ccccc1OC2)c1cccc(C)c1 | . | - | . | - | - | -
O=C(COc1cccc(Cl)c1)N1CCC(c2nc3ccccc3o2)CC1 | . | . | . | . | - | -
SMILES | HT1080NT lethal | ATXN viability | HT1080 IDH1KD tx | ATXN2 expr inh | HepG2 viability | TGFb inhibitor
CCOC(=O)c1cc(-c2ccccc2)sc1NC(=O)CN1C(=O)c2ccccc2C1=O | - | - | - | - | - | -
COc1cccc(-c2nc(N3CCN(C)CC3)c3ccccc3n2)c1O | - | - | 14.6µM | ? | - | ?
COc1ccc(/C=N/NC(=O)c2ccc3ccccc3c2)cc1OS(=O)(=O)c1ccc(NC(C)=O)cc1 | 6.31µM | - | ? | - | - | ?
O=C(Nc1nc2ccc(F)cc2s1)c1nc(S(=O)(=O)Cc2ccccc2)ncc1Cl | . | 14µM | . | ? | - | ?
Cc1cc(OCC(O)CNC(C)c2ccccc2)ccc1C(C)C (stereo unspecified) | 23µM | ? | 18µM | - | - | ?
O=C(Nc1ccc(F)cc1F)C1CCN(S(=O)(=O)c2ccc3[nH]c(=O)ccc3c2)CC1 | . | - | . | - | - | -
Cc1ccccc1-c1ocnc1C(=O)Nc1ccccc1NC(=O)c1ccccn1 | 3.7µM | ? | ? | - | - | 11µM
COc1ccc(NC(=O)C(c2ccc(OC)cc2)n2c(=O)c(-c3cc4ccccc4[nH]3)nc3ccccc32)cc1 (stereo unspecified) | ? | . | - | . | . | .
CN(C)CCNC(=O)c1coc(=O)c(Br)c1 | - | - | - | - | - | -
Cc1nn2c(NCc3ccccn3)cc(C(C)(C)C)nc2c1-c1ccccc1 | - | ? | - | - | - | ?
CCn1nc(C)cc1C(=O)NCC1Cc2cccc(-c3cccnc3)c2O1 (stereo unspecified) | . | - | . | . | . | .
Cc1ccccc1CN1C(=O)c2ccccc2S(=O)c2ccc(C(=O)NC3CCC(C)CC3)cc21 (stereo unspecified) | . | . | . | . | - | -
CC(=O)c1cccc(NC(=O)c2sc(-n3nc(C)c(Cc4ccc5c(c4)OCO5)c3C)nc2C)c1 | . | . | . | . | - | ?
CSc1nc(-c2ccc(C)cc2)[nH]c1S(=O)(=O)c1ccccc1 | - | - | 23µM | - | - | -
COc1ccccc1C(=O)Nc1ccc2c(c1)CN(C(=O)CSC)CC2 | 13µM | - | 10µM | - | - | -
COc1cc(CCC(=O)Nc2ncc(C)s2)cc(OC)c1OC | - | ? | - | - | - | -
CCNS(=O)(=O)c1ccc(CCC(=O)NC2CCCC2)cc1 | - | - | - | - | 0.1µM | -
CCCCCCCC/C=C\CCCCCCCC(=O)NCc1ccc(O)c(OC)c1 | . | - | . | - | . | .
N#Cc1c(C(F)(F)F)cc(-c2cccs2)nc1SCC(=O)Nc1ccccc1F | . | - | . | - | - | -
COC(=O)c1cn(Cc2ccccc2C)nn1 | - | - | - | - | 1.8µM | -
CC(=O)N1CCN(c2ccc(OCc3nn(C)c(C)c3-c3cccc4c(CCCOc5cccc6ccccc56)c(C(=O)O)n(Cc5cccnc5)c34)cc2)CC1 | . | . | . | - | . | .
CC(C)(C)c1ccc(OCCNCc2ccccc2)cc1 | ? | - | 16µM | - | - | -
COc1ccc(/C=C/C(=O)c2ccc3c4c(cccc24)CC3)cc1OC | ? | - | 16.4µM | 15.8µM | - | ?
Cc1cccnc1-c1cccc2c1OC(CNC(=O)Cn1cncn1)C2 (stereo unspecified) | . | - | . | . | . | .
Cc1ccc(SCc2cn3c(C)csc3n2)cc1 | 35µM | - | ? | - | - | -
O=C(CNc1ccc(F)cc1)N/N=C/c1c(O)ccc2ccccc12 | ? | ? | 10µM | 4.5µM | - | ?
Cc1cccc(CN2CCc3nnc(C(C)NC(=O)C4CCOCC4)n3CC2)c1 (stereo unspecified) | . | - | . | . | . | .
